Screening data from PubChem.
The sample as a whole holds a higher share of hits than the screen did.
VDR inh – inhibitors of human vitamin D receptor; P11473; VDR-SRC2-3 peptide fluorescence polarization, 2 h; Potency, µM, for inactives: max response, negative = inhibition, actives largely listed as inhibitors; hit rate 0.93% among 400,000; AID 504847; note: % is set by controls: 0 for no effect and ±100 for the full control effect
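Measured by FP: displacement of SRC2-3 coactivator peptide from VDR by library compounds, following a two-hour ambient incubation.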
GRP78 ERSR act – induces the endoplasmic reticulum stress response in human glioma cells | U87-MG GRP78 promoter luciferase reporter, 16 h | Potency, µM, for inactives: at the top dose activation, usual class: activators | hit rate 0.02% among 420,000; note: series mostly up to about 76 µM; % of control where 0% means no effect; nearly all actives have a fitted effect of over 35% in size
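Stably transfected U87-MG human glioma cells carrying a GRP78-based luminescent sensor were seeded at 1000 cells/well, pin-dosed with compounds and incubated 16 h. Luciferase reagent was then added, and end-point luminescence was read after 10 min at room temperature.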
ALOX12 inh – inhibitors of human 12S-lipoxygenase ALOX12 | Potency, µM (top dose mostly 108 µM), inactives show at the highest dose activity change, negative = inhibition, hits mostly inhibitors | AID 1671190 | hit rate 1.1% among 580,000 | purified 12hLO, xylenol orange hydroperoxide absorbance; note: % is set by controls: 0 for no effect and ±100 for the full control effect
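Purified human 12hLO at 150 nM in 25 mM Hepes, 0.01% Triton X-100, pH 7.0, preincubated 15 min at room temperature with compound. Reaction started with 40 uM arachidonic acid, 30 min at room temperature. Hydroperoxide measured by Fe-xylenol orange, 573/405 nm absorbance ratio.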
G9a inh – blocks human histone lysine methyltransferase G9a | G9a H3K9 monomethylation, AlphaScreen, 2 h | Potency, µM (series often up to 102 µM), for inactives: at the highest dose activity, negative = inhibition, usual class: inhibitors | hit rate 8.8% among 350,000 | AID 504332; note: % is set by controls: 0 for no effect and ±100 for the full control effect; nearly all actives have a fitted effect of over 75% in size
Target sequence (Q96KQ7 913-1193 limits assumed): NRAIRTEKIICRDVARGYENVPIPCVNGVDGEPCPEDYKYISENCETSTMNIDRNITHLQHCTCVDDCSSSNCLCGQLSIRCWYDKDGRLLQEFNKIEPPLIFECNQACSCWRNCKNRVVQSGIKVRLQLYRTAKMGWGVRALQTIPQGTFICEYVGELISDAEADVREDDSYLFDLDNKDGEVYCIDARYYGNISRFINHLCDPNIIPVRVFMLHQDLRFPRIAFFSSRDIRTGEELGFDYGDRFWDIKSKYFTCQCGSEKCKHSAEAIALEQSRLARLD
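Readings reflect AlphaScreen signal from monomethyl-H3K9 antibody detection. HMT at 20 nM; substrate b-H3K9 500 nM; cofactor SAM 20 uM; 2 h RT reaction; compounds tested as titrations in qHTS with 15 min preincubation.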
Sfp inh – inhibitors of Bacillus subtilis Sfp phosphopantetheinyl transferase. Biochemical Sfp PPTase activity, qHTS. Potency, µM, inactives show largest response in the series, negative = inhibition, actives largely listed as inhibitors. hit rate 3.5% among 310,000. AID 1490;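 note: the enzyme is Sfp with the accession as filed and its product quenches rhodamine fluorescence; 0% = enzyme reaction without inhibitor and -100% = no enzyme wells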
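Compounds were incubated with enzyme (final 15 nM) for 15 min at room temperature before substrate addition started the reaction. Fluorescence at 525 nm excitation, 598 nm emission was recorded immediately and after 30 minutes.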
The depositor's hits bear a star; ? = inconclusive; . = not tested or not shown; ! = not confirmed by another sample; [ ] = remark or other dose. Calls come from the whole dose curve; as a rule, active = well fitted curve in the direction sought with a large enough effect; inconclusive = small, poorly fitted or top-dose-only effect, or another doubt; inactive = no such curve, though single readings can be large; an effect the other way counts as inactive or inconclusive. Potency is the fitted concentration of half-maximal effect.

SMILES	VDR inh	GRP78 ERSR act	ALOX12 inh	G9a inh	Sfp inh
Cc1ccc(-c2nnc(-c3ccccc3Br)o2)cc1	2.1%	-5.7%	17.2%	21.0%[0.501 µM]	8.9%
COc1ccc(-n2ncc3c(N4CCN(c5cccc(C)c5)C(C)C4)ncnc32)cc1 (stereo unspecified)	14.9%	-4.8%	-8.1%	10.6%[59 µM]	.
CCCCN(C(=O)CSc1nnc(-c2ccc(Cl)cc2)o1)c1c(N)n(CC(C)C)c(=O)[nH]c1=O	7.8%	-1.3%	?	1µM*	.
O=C(Cc1ccc(Cl)cc1)N1CCC2(CC1)NC(=O)N(c1cccc(F)c1)N2	.	.	3.16µM*	.	.
COc1ccc(C(=O)N2CCC(Cc3noc(C4CCOCC4)n3)C2)cc1F (stereo unspecified)	.	.	22.6%	.	.
CCCC(=O)n1nc(-c2ccco2)nc1SCc1ccccc1	-15.8%	-5.1%	.	22.1%	50.1µM*
O=[N+]([O-])c1ccc2c(c1)nc1n2CCN(c2ccccc2)C1	-16.9%	3.8%	-23.3%	12.6µM*	-8.8%
CCNC(=O)CN(CC)C(=O)c1cc2ccccc2oc1=O	.	.	23.0%	.	.
Cc1[nH]n(C2=NCCS2)c(=O)c1N=Nc1ccccc1	-16.8%	-1.4%	-14.6%	.	11.2%
CCC(C)(C)C(=O)N1CCC2(CC1)CC(N(Cc1ccc(F)cc1)C1CC1)CCO2 (stereo unspecified)	.	.	1.1%	.	.
COc1ccc(C)cc1NC(=O)C(Sc1nnc(Nc2cc(C)ccc2OC)s1)c1ccccc1 (stereo unspecified)	2.4%	-1.5%	-12.4%	3.55µM*	5.2%
COC(=O)c1sc(N2C(=O)c3oc4ccccc4c(=O)c3C2c2cccs2)nc1C (stereo unspecified)	3.5%	-4.9%	?	14.1µM*	-4.2%
COC(=O)C1=C(C)NC(=S)NC1c1ccc(-c2ccccc2C(=O)OC)o1 (stereo unspecified)	?	-6.2%	?	8.91µM*	?
CCn1c2ccccc2c2cc(CN3CCN(Cc4ccccc4Cl)CC3)ccc21	-18.9%	-4.7%	?	3.55µM*	.
Cc1noc2nc(-c3ccccc3)cc(C(=O)NCc3ccc(N4CCOCC4)nc3)c12	.	.	-41.0%	.	.
COc1cc(CNc2cccc(F)c2)cc(Br)c1O	5.6%	-1.6%	?	?	-21.8%
CCOC(=O)C1CCN(C(=O)Cn2cnc3sc(C)c(S(=O)(=O)N4CCCCC4)c3c2=O)CC1	1.8%	1.4%	-0.6%	50.1µM*	21.9%
CCCn1nc(C(=O)Nc2ccc3nc(N4CCOCC4)sc3c2)ccc1=O	1.0%	-6.5%	1.1%	50.1µM*	.
Cc1ccc(NC(=O)c2sccc2C)cc1I	.	.	-49.9%	.	.
CCN(CC)C(=O)c1csc(Nc2cccc3ccccc23)n1	-3.8%	2.0%	?	39.8µM*	-10.3%
CCCCCSc1nc2c(c(=O)[nH]c(=O)n2C)n1Cc1ccc(Cl)cc1	.	.	13.1%	.	.
C=CCn1c(C)cc(/C([O-])=C(/C(=S)Nc2ccc(OC(F)F)cc2)[n+]2ccc(N(C)C)cc2)c1C	-3.5%	2.8%	?	39.8µM*	-9.7%
Cc1nc(C(=O)NCC(=O)c2ccccc2)c(C(F)(F)F)o1	6.3%	1.3%	?	23.4%	11.5%
Cc1cccc(CNc2ncncc2-c2ccc3c(c2)OCO3)c1	?	-5.9%	-19.9%	.	-9.1%
COc1ccc(S(=O)(=O)O)cc1P(=O)(c1ccccc1)c1ccccc1	1.3%	-1.8%	.	3.0%	17.1%
SMILES	VDR inh	GRP78 ERSR act	ALOX12 inh	G9a inh	Sfp inh
CCOC(=O)c1cc(-c2ccco2)nc2c1c(C)nn2-c1ccccc1	-11.3%	-1.9%	35.5µM*!	?	?
Nc1ccc(N(c2ccccc2)c2ccc(N)cc2)cc1	-0.4%	-4.5%	-17.0%	1.26µM*	-13.2%
CN(C)[S+](=O)([O-])c1ccc2c(c1)OCCN(Cc1ccc(C(F)(F)F)cc1)C2	.	.	60.1%[176 µM]	.	.
COc1cc([N+](=O)[O-])cc(/C=C2/SC(=S)N(Cc3ccccc3)C2=O)c1O	?	-3.1%	15.8µM*	10µM*	39.8µM*
C/C=C/Cn1c(SC)nc2c1c(=O)[nH]c(=O)n2C	-9.1%	-5.3%	?	8.91µM*	?
O=C(NCc1ccccn1)C1(C(F)(F)F)C/C(=C\Cc2ccccc2)CCCO1 (stereo unspecified)	-1.8%	-3.7%	.	.	56.2µM*
